# Source: PubChem BioAssay AID686996 (Broad Institute, 2013)
# The campaign covered roughly 350,000 compounds. About 1,900 (0.54%) were called active.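 How the source made its calls: active means mean inhibition across replicates at least about 35%, with every replicate also reaching that limit (limit read from the data); inconclusive means only one of the two criteria met; inactive means neither criterion met.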 Many of the other results were omitted from the sample, so actives are more common in it than they were.
# Molecular target: Caspase-6 (Homo sapiens) (UniProt P55212)
# Sequence (P55212 24-179 limits assumed): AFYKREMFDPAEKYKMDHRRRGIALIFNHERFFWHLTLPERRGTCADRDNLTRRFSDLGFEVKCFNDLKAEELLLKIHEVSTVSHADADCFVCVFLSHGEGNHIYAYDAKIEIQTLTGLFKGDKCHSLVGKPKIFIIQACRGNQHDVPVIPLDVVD
# Sequence (P55212 194-293 limits assumed): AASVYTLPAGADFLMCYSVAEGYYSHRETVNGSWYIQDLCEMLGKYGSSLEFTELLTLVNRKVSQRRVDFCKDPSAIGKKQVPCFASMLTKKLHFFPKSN
# Assay: inhibition of CASP6 peptide cleavage – biochemical, VEID-R110 fluorescence, single point, set 2, primary screen (AID 686996);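 further: 0% = median of neutral control wells and 100% = no fluorescence left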
# Settings: purified caspase-6, Z-VEID-R110 cleavage fluorescence; at 12.5 µM; active compounds read high
row,Compound,inhibition
1,O=C(COC(=O)c1ccccc1O)NCc1ccco1,38.4% (active)
2,C[C@@H]1CN([C@H](C)CO)C(=O)c2cc(-c3cccc(C#N)c3)cnc2O[C@H]1CN(C)C(=O)C1CCC1,-1.37% (inactive)
3,COc1ccc2c3c(n(C)c2c1)[C@@H](CO)N(C)CC31CN(CC2CC2)C1,-5.67% (inactive)
4,C[C@H]1CN([C@@H](C)CO)C(=O)c2cc(-c3ccncc3)cnc2O[C@@H]1CN(C)C(=O)c1cccc(F)c1,1.35% (inactive)
5,CN(C)CC(=O)N[C@H]1CC[C@H](CCNC(=O)Nc2ccc(F)cc2)O[C@H]1CO,2.23% (inactive)
6,C[C@@H]1CCCCO[C@H](CN(C)C(=O)Cc2ccccc2)[C@H](C)CN([C@H](C)CO)C(=O)c2cc(NS(=O)(=O)c3cn(C)cn3)ccc2O1,-3.5% (inactive)
7,Cc1cc(C)cc(C(=O)NC2C(=O)N3C(C(=O)O)=C(CSc4nnc(C)s4)CSC23)c1 (stereo not given),9.95% (inactive)
8,COc1ccccc1-c1cccc(-c2nc(C(=O)N3CCN(C)CC3)cc3c2[C@H](CCO)N([S@@](=O)C(C)(C)C)C3)c1,-1.46% (inactive)
9,O=C(O)CCC(=O)NCc1ccc2[nH]c3c(c2c1)CCCC3,41.9% (active)
10,COc1ccc(-c2cc3ncccc3cn2)cc1,1.91% (inactive)
11,C[C@@H]1CN([C@H](C)CO)C(=O)c2cc(-c3cccc(C(=O)N(C)C)c3)cnc2O[C@H]1CN(C)S(=O)(=O)c1ccc(F)cc1,1.95% (inactive)
12,O=C(COC(=O)Cc1ccc(Cl)cc1Cl)NCc1ccco1,3.33% (inactive)
13,CCOc1ccc(C(=O)NCC(=O)N2CCCCCCC2)cc1OCC,-0.226% (inactive)
14,N#CC1=C(N)Oc2c(ccc3cccnc23)C1c1ccncc1 (stereo not given),3.1% (inactive)
15,COc1ccc(S(=O)(=O)N(CC(=O)N/N=C/c2ccc(C(=O)O)cc2)Cc2ccccc2)cc1OC,3.65% (inactive)
16,N#Cc1c(C(F)(F)F)cc(-c2ccc(Cl)cc2)nc1SCC(=O)O,-2.92% (inactive)
17,Cc1ccccc1-c1ccc2c(c1)O[C@H](CN(C)Cc1ccc(C(=O)O)cc1)[C@@H](C)CN([C@H](C)CO)S2(=O)=O,-3.25% (inactive)
18,O=C(CCS(=O)(=O)c1ccc(Br)cc1)NCCc1ccc(Cl)cc1,49% (active)
19,O=C(CCN1C(=O)c2ccccc2C1=O)Nc1cccc(F)c1,-0.612% (inactive)
20,Cc1noc(C)c1NC(=O)Nc1ccc2c(c1)C(=O)N([C@H](C)CO)C[C@@H](C)[C@@H](CN(C)Cc1ccccc1)O2,-0.453% (inactive)
21,COc1ccc(Cl)cc1N(CC(=O)N/N=C/c1ccc(OCC(N)=O)cc1)S(C)(=O)=O,49.4% (active)
22,Clc1ccccc1Nc1nc(NCc2cccs2)nc2ccsc12,-2.77% (inactive)
23,Cc1ccc(S(=O)(=O)N(C)C[C@H]2Oc3ccc(NC(=O)Nc4cccc5ccccc45)cc3CC(=O)N([C@H](C)CO)C[C@H]2C)cc1,-0.526% (inactive)

row,Compound,inhibition
1,O=C(C1CCCCC1)N1CC(=O)N2[C@H](CO)[C@@H](c3ccc(C#Cc4cccc(F)c4)cc3)[C@@H]2C1,-1.89% (inactive)
2,CCCCCC(=O)Nc1ccc(S(=O)(=O)Nc2ccc(Cl)nn2)cc1,9.99% (inactive)
3,CC(C)n1ncc2c(C(=O)Nc3ccc(CC#N)cc3)cc(C3CC3)nc21,-2.38% (inactive)
4,C[C@@H]1CN([C@@H](C)CO)C(=O)c2cccc(NS(=O)(=O)c3ccc(Cl)cc3)c2O[C@@H]1CN(C)Cc1ccccc1,0.793% (inactive)
5,COCCNc1nc(Nc2ccccc2Cl)c2sc(-c3ccccc3)cc2n1,35.1% (active)
6,COc1ccccc1NC(=O)N1C[C@H](O)COC[C@H]2O[C@H](CC(=O)NCCc3ccccc3)CC[C@@H]21,1.79% (inactive)
7,Cc1ccccc1NC(=O)CN1C(=O)N/C(=C\c2cccn2-c2cccc(C(=O)O)c2)C1=O,63.2% (active)
8,CCOC(CNC(=O)C1CCN(S(=O)(=O)c2ccc3nc4c(c(C(=O)O)c3c2)CC(C)CC4)CC1)OCC (stereo not given),33.4% (inactive)
9,CCCNC(=O)C[C@H]1C[C@@H]2c3cc(NS(=O)(=O)c4cccc(OC)c4)ccc3O[C@@H]2[C@@H](CO)O1,2.43% (inactive)
10,O=C(CCCN1C(=O)/C(=C/c2cccs2)SC1=S)Nc1ccc(O)cc1,0.413% (inactive)
11,CCN=c1sc(C(=O)Nc2ccccc2)c(C)n1CC,67.5% (active)
12,N#Cc1c(N2CCCCC2)nc(N)c2c(N)nc(SCC(=O)O)cc12,43.3% (active)
13,COCCNC(=O)CSc1nc(N)c(NC(=O)c2ccco2)c(=O)[nH]1,2.38% (inactive)
14,CCC(=O)N1C[C@@H](C)[C@H](OC)CN(C)C(=O)c2cc(NC(=O)NC3CCCC3)ccc2OC[C@H]1C,0.917% (inactive)
15,O=C(NNC(=O)c1cc(S(=O)(=O)N2CCCCC2)ccc1Cl)c1ccccc1O,0.767% (inactive)
16,COc1ccc(C(=O)/C=C/c2ccc(-c3ccccc3)cc2)cc1CSCC(=O)O,63.7% (active)
17,CNC[C@@H]1OCCCC[C@@H](C)Oc2ccc(NS(C)(=O)=O)cc2C(=O)N([C@H](C)CO)C[C@@H]1C,-3.75% (inactive)
18,C[C@H](CO)N1C[C@H](C)[C@H](CN(C)C(=O)C2CCOCC2)Oc2ncc(-c3ccccc3F)cc2C1=O,-2.04% (inactive)
19,CO[C@@H]1CN(C)C(=O)c2ccc(NS(=O)(=O)c3cccc(C)c3)cc2OC[C@@H](C)NC[C@H]1C,-0.731% (inactive)
20,Cc1cc(/C=C2/SC(=O)N(CC(=O)OC(C)C)C2=O)c(C)n1C,1.11% (inactive)
21,COc1ccc(NS(=O)(=O)c2cccc3nsnc23)cc1Cl,-0.203% (inactive)
22,Cc1cc(C)c(S(=O)(=O)NN=C2c3ccccc3[C@H]3Cc4csc[n+]4[C@@H]23)c(C)c1,85.1% (active)
